Screening results as filed in PubChem BioAssay.
IL1B secr inh: inflammasome signaling inhibition, IL-1 beta readout; 4.7% of 360,000 active; THP-1 LPS/ATP IL-1B secretion, AlphaLISA, 16 h; stronger effect = lower value; activity change, % at 57.5 µM; in the data active = activity change below about -50%; inconclusive = mostly about -30% to -49%
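Secreted IL-1B measured by AlphaLISA bead assay after 16 h compound exposure of THP-1 cells; compounds (final up to 57.5 uM) added 1 h before LPS (250 ng/mL) and ATP (1.25 mM) stimulation; lower signal means less secretion.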
DT40 TDP1 CPT: DT40-hTDP1 cell growth loss with CPT; chicken DT40 Tdp1-/-;hTDP1 cells + 20 nM CPT, ATP luminescence, 48 h; 12% of 420,000 active; Potency, µM (titrated, usually from 46.2 µM), inactives show at the highest dose activity change, negative = growth inhibition, actives largely listed as inhibitors; AID 686979; also: potency is read from the fitted curve at half-maximal effect; nearly all actives have a fitted effect of over 55% in size
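Cell growth measured by CellTiter-Glo luminescence after a minimum 48 h, 37 C compound exposure with 20 nM CPT in Tdp1-knockout DT40 cells stably expressing hTDP1, seeded 400/well; qHTS titration format.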
HT1080NT lethal: kills 2HG-producing HT-1080-NT fibrosarcoma cells; 1.6% of 360,000 active; HT-1080-NT fibrosarcoma viability, CellTiter-Glo ATP luminescence, 48 h; AID 686970; Potency, µM (titrated, usually from 46.1 µM), for inactives: at the highest dose activity, negative = less viability, hits mostly cytotoxic;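 also: NT is the 2HG producing partner of a matched IDH1 knockdown line; potency is read from the fitted curve at half-maximal effect; 0% = DMSO-treated cells and -100% = media-only wells without cells; nearly all actives have a fitted effect of over 55% in size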
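Toxicity toward the 2HG-producing NT line was scored as %Activity, normalised to DMSO and no-cell wells, from CellTiter-Glo luminescence after 48 hours' treatment.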
HT1080 IDH1KD tx: kills HT-1080 cells with IDH1 knockdown; HT-1080 IDH1 knockdown viability, ATP luminescence, 48 h; Potency, µM (doses to about 46.1 µM), inactives show at the highest dose activity, negative = toxicity, most hits filed as cytotoxic; 2% of 360,000 active; AID 686971;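 also: potency is read from the fitted curve at half-maximal effect; 0% = DMSO wells and -100% = cell-free medium wells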
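Viability of IDH1-knockdown HT-1080 fibrosarcoma cells was assessed by CellTiter-Glo after 48 h at 37 °C with titrated compound; concentration-effect curves were classified by fit quality and response size.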
TDP1 cell noCPT: qHTS for Inhibitors of human tyrosyl-DNA phosphodiesterase 1 (TDP1): qHTS in cells in absence of CPT; 15% of 420,000 active; DT40 Tdp1-/- hTDP1 cells, no CPT, ATP luminescence, 48 h; Potency, µM (series often up to 46.2 µM), inactives show at the top dose activity change, negative = growth inhibition, actives largely listed as inhibitors; AID 686978, 2013; also: potency is read from the fitted curve at half-maximal effect; nearly all actives have a fitted effect of over 55% in size
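Stably hTDP1-transfected Tdp1-null chicken DT40 cells were treated with library compounds minus camptothecin and grown for at least 48 hr at 37 °C, after which cellular ATP was quantified by luminescence.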
Starred values were filed as active, the others as inactive; ? = inconclusive; . = not tested or not shown. In the library only some 19% were active in any assay of this set; here they are far more common. Unless noted, calls follow the shape of the dose curve; as a rule, active = well fitted curve in the direction sought with a large enough effect; inconclusive = small, poorly fitted or top-dose-only effect, or another doubt; inactive = no such curve, though single readings can be large; an effect the other way counts as inactive or inconclusive. Unless noted, % is scaled to controls: 0 for no effect and ±100 for the full control effect.

SMILES	IL1B secr inh	DT40 TDP1 CPT	HT1080NT lethal	HT1080 IDH1KD tx	TDP1 cell noCPT
O=C(CSc1nnnn1-c1ccccc1)NCC1(N2CCOCC2)CCCCC1	1	-15%	8%	0%	-7%
c1ccc(C2NCCc3ccccc32)cc1 (stereo unspecified)	-7	?	-22%	?	26µM*
CCOC(=O)c1c(-c2ccc(C)o2)csc1NC(=O)CN1CCC(C(N)=O)CC1	-78*	?	?	?	?
CCC(CC)C(=O)Nc1cccc(S(=O)(=O)c2cccc(NC(=O)C(CC)CC)c2)c1	35	-17%	-9%	-2%	-2%
COc1ccccc1N(C)S(=O)(=O)c1ccc(C(=O)Nc2cccc(Br)c2)cc1	-60*	?	-21%	0%	16µM*
Cc1cccc(C(=O)N2CCN(c3ncnc4c3cnn4-c3ccccc3)CC2)c1	-57*	?	1%	-3%	?
Cc1ccc2c(c1)[C@H]1[C@H](CO2)[C@H](c2ccccc2)[C@]2(C)C(=O)N(Cc3ccc(F)cc3)CC(=O)N12	?	?	?	-12%	21µM*
COc1cccc(NC(=O)c2ccc(CNS(=O)(=O)c3ccc4c(c3)C(C)(C)C(=O)N4C)cc2)c1	.	?	.	.	23µM*
COC1=CC(=O)C(C(=O)c2ccccc2)=CC1=O	.	?	.	.	5.8µM*
CCCCCc1nnc(NC(=O)CN2C(=O)C3CCCCC3C2=O)s1 (stereo unspecified)	-3	12%	-5%	-1%	12%
COc1ccc(OCC(=O)NCc2ccc3c(c2)CCN3C(=O)c2ccccc2)cc1	.	15µM*	.	.	13µM*
CCCCCCCCCCCC[n+]1ccc2ccccc2c1	.	0.53µM*	.	.	0.34µM*
CSC1=NCCN1C(=O)c1c(F)cccc1F	9	1%	10%	4%	-14%
CCc1cccc(C)c1Nc1c(-c2ccc(SC)cc2)nc2sccn12	.	?	.	.	23µM*
CC(C)(C)OC(=O)C(Cc1ccc(OC(C)(C)C)cc1)NC(=O)CNC(=O)OCc1ccccc1 (stereo unspecified)	-71*	16µM*	0%	-14%	12µM*
CCCCN1CCCc2cc(CN(CCCN3CCOCC3)C(=O)Nc3ccc(CC)cc3)ccc21	.	?	.	.	21µM*
Cc1ccc(-c2nc3ncccc3o2)cc1NC(=O)c1ccc([N+](=O)[O-])o1	-97*	15µM*	?	?	16µM*
CCC(NC(=O)c1ccncc1)c1ccccc1 (stereo unspecified)	40	-3%	7%	-2%	?
COc1ccc(NC(C)=O)cc1S(=O)(=O)Nc1cccc(S(=O)(=O)NC2=NCCC2)c1	13	0%	11%	13%	21%
Cc1ccc(-c2cc(C(=O)N3CCOCC3)c3ccccc3n2)o1	6	?	?	?	18µM*
Cc1ccc(/C=N/NC(=O)c2cc(-c3ccccc3)nc3ccccc23)o1	41	18µM*	?	?	9.2µM*
C=Cc1c(C)c2cc3nc(cc4[nH]c(cc5nc(cc1[nH]2)C(C)=C5CCC(=O)OC)c(CCC(=O)O)c4C)[C@@]1(C)C3=CC=C(C(=O)OC)[C@H]1C(=O)OC	.	-2%	.	.	1%
O=[N+]([O-])c1ccc(Sc2cccc[n+]2[O-])c2nonc12	-98*	0.0058µM*	0.15µM*	0.58µM*	0.021µM*
COc1ccccc1C(=O)N1CCN(C(=O)c2oc3c(C)c(C)ccc3c2C)CC1	-27	?	-8%	-3%	16µM*
Cc1ccc(S(=O)(=O)N2CCC(=O)N([C@H](COCc3ccc(C(F)(F)F)cc3)Cc3ccccc3)CC2)cc1	0	?	3%	4%	?
SMILES	IL1B secr inh	DT40 TDP1 CPT	HT1080NT lethal	HT1080 IDH1KD tx	TDP1 cell noCPT
COc1ccc(-c2cc(C(=O)N/N=C/c3sccc3C)c3ccccc3n2)c(OC)c1	-9	?	-26%	?	?
CC(NS(=O)(=O)c1ccc2c(c1)CC(=O)N2C)c1ccccc1 (stereo unspecified)	-1	-6%	1%	-2%	?
COc1ccc(C2=NS(=O)(=O)N(C)C(C(=O)Nc3ccc4c(c3)OCO4)=C2)cc1OC	8	16µM*	-8%	-5%	16µM*
Cc1ccc(-c2ccc(SCC(=O)c3ccccc3)nn2)cc1	4	-18%	-13%	1%	?
Cc1nn(Cc2ccc(Cl)cc2)c(C)c1NC(=O)c1ccc([N+](=O)[O-])cc1	-74*	1%	-17%	-15%	?
CCCCn1c(SCC(=O)c2ccc(O)c(O)c2)nc2ccsc2c1=O	1	15µM*	-27%	?	23µM*
Cc1ccc(NC(=O)CN(C)C2CCCCC2)cc1Cl	?	0%	-19%	-16%	?
CCCCc1cc(C(=O)Cc2ccccn2)c(O)cc1O	45	-15%	10%	-4%	?
O=C(CSc1ccccn1)N1CCN(c2ncc(C(F)(F)F)cc2Cl)CC1	-8	?	-15%	-13%	16µM*
Cc1ccc(N=Cc2c(O)[nH]c3ccccc23)c([N+](=O)[O-])c1	14	-13%	16%	21%	-2%
CC(=O)N1CCN(c2nc3c(C)ccc(Cl)c3s2)CC1	.	-1%	.	.	?
c1ccc(CNc2nc(-c3ccc4c(c3)OCO4)nc3ccccc23)cc1	.	-3%	.	.	?
COc1ccc([C@H]2CC(=O)C=C(c3cc(Cl)ccc3C)C2)cc1	13	?	-14%	-10%	?
O=C(CSc1nnnn1-c1cccnc1)Nc1ccccc1F	-2	5%	1%	-7%	-4%
Nc1ccc2nc(-c3ccccc3)[nH]c2c1	-2	?	-17%	-19%	?
Cc1ccc(NC(=O)c2sc3nc(C)cc(C)c3c2N)cc1	16	-3%	-16%	-20%	?
CSc1ccc(S(=O)(=O)N2c3ccccc3CC2C)cc1 (stereo unspecified)	28	?	-26%	?	21µM*
COC(=O)c1ccc(C(C(=O)NCc2ccccc2)N(Cc2cccs2)C(=O)c2cnccn2)cc1 (stereo unspecified)	-1	?	-6%	-17%	16µM*
COc1ccc(OC(=O)c2nc(SCc3ccc(C)cc3)ncc2Cl)cc1	.	?	.	.	-13%
O=C(COCC(=O)N1CCOCC1)N1CCOCC1	51	-15%	20%	12%	3%
O=C(NCCC1=CCCCC1)c1cccc(S(=O)(=O)N2CCCCC2)c1	0	?	7%	1%	23µM*
CCOCCSc1c(C)cnc2c1c(=O)n(C)c(=O)n2C	.	-7%	.	.	-16%
